Our source for the Potency and activity change, negative = inhibition values is PubChem BioAssay AID504834 (National Center for Advancing Translational Sciences (NCATS), 2011).

Among all 320,000 compounds or so, about 22,000 (6.9%) were called active. Roughly 27% stayed inconclusive and do not appear here. Calls follow the shape of the dose curve; as a rule, active = well fitted inhibition curve with a large enough effect; inconclusive = small, poorly fitted or top-dose-only effect, or another doubt; inactive = no such curve, though single readings can be large or run the other way. The entries come from a sample that favours actives as a whole. Entries that show only a call come without a potency.
Potency is read from the fitted curve at half-maximal effect.

The assay in a line: Primary qHTS for delayed death inhibitors of the malarial parasite plastid, 96 hour incubation. As to conditions: P. falciparum luciferase reporter growth; series mostly up to 28.7 µM. The method, boiled down: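 Cell-based qHTS: luciferase-tagged P. falciparum in erythrocytes (2% hematocrit, 0.05% parasitemia final) incubated with compounds for 96 hours, 37 C, 5% CO2; luciferase detection reagent then added and luminescence measured.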
(In general: In qHTS, concentration-response curves come from the screen itself.)
Regarding `COc1cc(NC(=O)CN2C(=O)NC(C)(c3ccc(OC(F)F)cc3)C2=O)cc(OC)c1OC` (stereo not drawn), the Potency entry was “inactive”.

For `O=C(/C=C/c1cccc([N+](=O)[O-])c1)OCC(=O)N1CCOCC1`, the Potency result was “inactive”.

In the case of `O=C(Cc1ccc(Br)cc1)NCCN1CCOCC1`, the Potency result was “inactive”.

For `N#Cc1ccccc1-n1c(N)c(C(=O)N2CCCC2)sc1=S`, the Potency was 3.7 µM (active).

Consider `C=CCNC(=O)COc1coc(CN2CCN(Cc3ccccc3)CC2)cc1=O`, for which the Potency was 13.1 µM (active).

For the compound `CSc1ccccc1OCc1cc(C(=O)N(C)CCc2c(C)n[nH]c2C)no1`, the Potency entry is “inactive”.

On to `COc1cc(C)c(C)cc1S(=O)(=O)N1CCCc2ccccc21`, for which the Potency result was “inactive”.

Turning to `COC(=O)C(O)(c1ccc(NC(=O)c2ccco2)c(OC)c1)C(F)(F)F` (stereo not drawn), the activity change, negative = inhibition was 2.22% [at 5.75 µM] (inactive).

`CC1CCc2[nH]c3ccc(C(=O)N(C)CC(=O)Nc4cccc(F)c4)cc3c2C1` (stereo not drawn): the Potency result was “inactive”.

Take `CCSc1ncnc2c(C#N)c3n(c12)CCCCC3`: the Potency is 11.7 µM (active).

In the case of `CN(C)c1nc(Nc2ccc(Cl)c(Cl)c2)nc(N(C)C)n1`, the Potency entry is “inactive”.

On to `O=C(COC(=O)C1(c2ccc(F)cc2)CCCC1)N1CCNC1=O`, for which the Potency result was “inactive”.

Consider `Cc1ccc2nc(N3CCN(C(=O)c4ccco4)CC3)sc2c1`, for which the Potency entry was “inactive”.

In the case of `O=[N+]([O-])c1cc(S(=O)(=O)NCCc2ccccn2)ccc1Cl`, the Potency result was “inactive”.

For `CSC(=S)N/N=C/c1c[nH]c2ccccc12`, the Potency result was “inactive”.

As to `Cc1cc(Cl)c2oc(C(=O)N(C)C(C)c3ccccn3)c(C)c2c1` (stereo not drawn), the Potency result was “inactive”.

Consider `Cc1cccc(-n2c(N)c(C(=O)N3CCN(C)CC3)sc2=S)c1`, for which the Potency entry was “inactive”.

Regarding `CC(=O)c1cccc(NC(=O)C2CCN(C(=O)c3ccccc3Cl)CC2)c1`, the Potency entry is “inactive”.

For the compound `Cc1ccc(Cl)cc1N1CCN(C(=O)c2cccc3c(=O)c(C)c(-c4ccccc4)oc23)CC1`, the Potency is 2.08 µM (active).

As for `CC(CCn1cccn1)NC(=O)CCc1nnc(CCc2ccccc2)o1` (stereo not drawn), the Potency result was “inactive”.

Consider `CC(=O)Nc1ccc(S(=O)(=O)N2CCn3cccc3C2C)cc1` (stereo not drawn), for which the Potency entry was “inactive”.

Regarding `O=C(Nc1nc2c(F)cc(F)cc2s1)C1COc2ccccc2O1` (stereo not drawn), the Potency result was “inactive”.

Regarding `COc1ccc(NC(=O)CNC(=O)Cc2ccccc2)cc1OC`, the Potency result was “inactive”.

With `O=C(COC(=O)c1ccc2ncsc2c1)Nc1ccc(Cl)cc1`, the Potency entry is “inactive”.

`CC(Oc1cc2oc(=O)c3c(c2cc1Cl)CCCC3)C(=O)NCc1ccncc1` (stereo not drawn): the Potency entry is “inactive”.

As to `CC(C)OCCCNC(=O)CN1C(=O)/C(=C/c2ccccc2F)Oc2ccccc21`, the Potency entry is “inactive”.

`O=C(N/N=C/c1cccnc1)c1cc2ccccc2cc1O`: the Potency result is “inactive”.

Consider `OC(CNC1CCCCC1)c1ccccc1` (stereo not drawn), for which the Potency was 9.28 µM (active).

Regarding `CC(C)c1ccc(S(=O)(=O)NC2CCCC2)cc1`, the Potency entry was “inactive”.

For the compound `CC1CCCN(S(=O)(=O)c2ccc(-c3ccc(=O)[nH]n3)o2)C1` (stereo not drawn), the Potency entry is “inactive”.

As to `COCCCN1C(=O)c2ccc(C(=O)OCC(=O)NCc3ccccc3OC)cc2C1=O`, the Potency entry was “inactive”.

With `COc1ccc(NC(=O)C2COc3ccccc3O2)cc1` (stereo not drawn), the Potency was 1.17 µM (active).

Turning to `N#Cc1ccc(Cn2cc(C(=O)c3ccco3)c3ccccc32)cc1`, the Potency entry was “inactive”.

For `CCOC(=O)c1ccc(N2C(=O)CC(N(C)Cc3ccccc3)C2=O)cc1` (stereo not drawn), the Potency is 1.47 µM (active).

As to `COC(=O)C1[C@H]2SC(C)(C)C(C(=O)OC)N2C(=O)N1Cc1nc2ccccc2s1` (stereo partly drawn), the Potency result is “inactive”.

Consider `O=C(COc1ccccc1Cl)N1CCCCCCC1`, for which the Potency entry is “inactive”.

Take `CCN1CCN(C(=O)C2CCCN(S(=O)(=O)c3ccc(OC)c(OC)c3)C2)CC1` (stereo not drawn): the Potency entry is “inactive”.

`CCOC(=O)c1ccc(N2C(=O)CC(N3CCN(C(=O)c4ccccc4)CC3)C2=O)cc1` (stereo not drawn): the Potency result was “inactive”.

As to `Cc1c(C)c(C)c(S(=O)(=O)NCCc2ccccn2)c(C)c1C`, the Potency result is “inactive”.

Take `CCCN(CC(=O)Nc1ccc(C(N)=O)cc1)CC(=O)Nc1ccccc1C`: the Potency entry was “inactive”.

In the case of `COc1ccc(-c2csc(NC(=O)COC(=O)Cc3ccc(Cl)cc3Cl)n2)cc1`, the Potency entry was “inactive”.

For the compound `O=C(N/N=C/c1c[nH]c2ccccc12)c1cc2ccccc2o1`, the Potency entry was “inactive”.

On to `CCc1nnc(NC(=O)CSCc2cc(=O)n3cc(C)sc3n2)s1`, for which the Potency result was “inactive”.

Consider `CN(C)C(CNC(=O)c1ccc(OCc2cn3ccccc3n2)cc1)c1ccco1` (stereo not drawn), for which the Potency entry was “inactive”.

On to `COc1cccc(NC(=O)CN(C)CC(=O)c2c(N)n(Cc3ccccc3)c(=O)n(C)c2=O)c1`, for which the Potency result is “inactive”.

Take `CCCCCCC(=O)Nc1nc(C)c(-c2csc(Nc3cc(Cl)ccc3OC)n2)s1`: the Potency was 2.62 µM (active).

As to `COc1cc(NC(=O)c2ccc(-c3csc(C)n3)cc2)c(OC)cc1Cl`, the Potency is 4.15 µM (active).

For `CC(C)(C)NC(=O)C(c1ccc(Cl)cc1)N(CCO)C(=O)c1snc(C(N)=O)c1N` (stereo not drawn), the Potency entry was “inactive”.

In the case of `Cc1ccc(OCc2cc(C(=O)N(C)CCc3ccccc3)no2)cc1C`, the Potency is 13.1 µM (active).

`CCOC(=O)c1ccc(N2C(=O)CC(N3CC(C)OC(C)C3)C2=O)cc1` (stereo not drawn): the Potency entry is “inactive”.

For the compound `COc1ccc2cc1Oc1ccc(cc1)C[C@H]1c3cc(c(OC)cc3CCN1C)Oc1c(O)c(OC)cc3c1[C@H](C2)N(C)CC3`, the Potency is 1.85 µM (active).

As to `COc1cc(C2C(C(=O)c3ccco3)=C(O)C(=O)N2c2cc(C)on2)ccc1OCc1ccccc1` (stereo not drawn), the Potency entry was “inactive”.

For `O=C(N/N=C/c1c[nH]c2ccccc12)c1ccccc1O`, the Potency was 11.7 µM (active).

For `COc1cccc(CC(=O)Nc2ccc(-c3csc(C)n3)cc2)c1`, the Potency result is “inactive”.

Consider `CCn1c(SCC(=O)NC2CC2)nnc1-c1ccccc1OC`, for which the Potency entry is “inactive”.

Regarding `C=CCCC(=O)Nc1nc(C)c(-c2csc(Nc3ccc(Cl)cc3)n2)s1`, the Potency was 0.657 µM (active).

On to `CCc1ccc(NC(=O)N[C@H](C(=O)O)C(C)CC)cc1` (stereo partly drawn), for which the Potency result was “inactive”.

`Cc1ccc(NS(=O)(=O)c2cc3c(cc2C)NC(=O)CO3)cc1`: the Potency entry was “inactive”.

Consider `Cc1cc(C)n(CC(C)NCc2c(C(=O)N3CCOCC3)nc3c(C)cccn23)n1` (stereo not drawn), for which the Potency result is “inactive”.

On to `Cc1ccc(C)c(NC(=O)c2ccc3nccnc3c2)c1`, for which the Potency was 8.28 µM (active).

On to `Cn1cnnc1Sc1ccc(CN2CCN(C3CCCC3)C(CCO)C2)o1` (stereo not drawn), for which the Potency entry was “inactive”.

Take `c1ccc(CCNC2CCCCCC2)cc1`: the Potency result is “inactive”.

`COc1ccc2nc(N3CCCC(O)C3)c(C#N)cc2c1` (stereo not drawn): the Potency result is “inactive”.

Consider `CCOc1ccc2nc(N3CCCN(C(=O)Nc4ccccc4C)CC3)c(C#N)cc2c1`, for which the Potency is 13.1 µM (active).

In the case of `Cc1cccc(N(C(=O)c2sc(C)nc2C)C(C(=O)NCC2CCCO2)c2ccccc2)c1` (stereo not drawn), the Potency result is “inactive”.

Turning to `Cc1ccc(OCC(=O)Nc2ccc(C(=O)O)cc2NC(=O)COc2ccc(C)c(C)c2)cc1C`, the Potency entry is “inactive”.

On to `Cc1cccc(-c2nc3ccc(C(=O)NCCN4CCN(C)CC4)cc3nc2-c2cccc(C)c2)c1`, for which the Potency is 11.7 µM (active).

On to `CC(=O)Nc1ccc(S(=O)(=O)Oc2ccc(Br)cc2C(=S)N2CCOCC2)cc1`, for which the Potency entry was “inactive”.

Regarding `O=C(c1cc(-c2ccc(Cl)cc2)on1)N1CCN(c2ccccc2)CC1`, the Potency result was “inactive”.

Regarding `COc1cccc(NC(=O)c2nn(C34CC5CC(CC(C5)C3)C4)cc2[N+](=O)[O-])c1`, the Potency was 8.28 µM (active).

On to `O=C(COC(=O)CNC(=O)C1CCCCC1)Nc1cccc(F)c1`, for which the Potency result is “inactive”.

As for `CC(=O)c1sc(NC(=O)CCCOc2ccccc2C)nc1C`, the Potency result is “inactive”.

On to `CC(C)c1nnc(NC(=O)COC(=O)/C=C/c2ccc([N+](=O)[O-])cc2)s1`, for which the Potency entry is “inactive”.

On to `CCc1cc(=O)oc2c(C)c(OCC(=O)NCCN3CCOCC3)ccc12`, for which the Potency entry was “inactive”.

On to `Cc1nnc(NC(=O)c2ccc3nccnc3c2)s1`, for which the Potency result is “inactive”.

Consider `CCN(CC(=O)Nc1cc(Cl)ccc1C)C(=O)CN1C(=O)NC2(CCCC2)C1=O`, for which the Potency result was “inactive”.

In the case of `Cc1cc(NC(=O)c2ccc(F)cc2)ccc1NC(=O)c1ccco1`, the Potency result was “inactive”.

Consider `COc1ccccc1C(=O)N/C(=C/c1ccco1)C(=O)Nc1ccc(C(=O)O)cc1`, for which the Potency entry is “inactive”.

Regarding `CCOC(=O)N1CCN(C(=O)CSc2nnc(-c3c[nH]c4ccccc34)n2CCOC)CC1`, the Potency entry was “inactive”.

Take `CCOC(=O)c1c(N=CN(C)C)c(C#N)c2n1CCCC2`: the Potency entry is “inactive”.

Regarding `Cc1ccc(F)cc1NC(=O)N1CCCN(c2ccc(C(F)(F)F)cn2)CC1`, the Potency result is “inactive”.

Consider `CCOc1ccc(C(=O)COC(=O)c2ccc(-n3cnnn3)cc2)cc1`, for which the Potency result is “inactive”.

Regarding `Clc1ccc(C[n+]2cc(-c3ccccc3)n3c2CCC3)cc1`, the Potency is 0.586 µM (active).

With `Cc1ccc(-n2c(N)c(C(=O)N3CCOCC3)sc2=S)c(C)c1`, the Potency result is “inactive”.

As to `Cc1nc(-c2ccc(Cl)cc2)sc1C1(C)CC(c2ccccc2F)=NO1` (stereo not drawn), the Potency entry is “inactive”.

Consider `Cc1cc(C)cc(NC(=O)COc2coc(CN3CCN(c4ccccc4)CC3)cc2=O)c1`, for which the Potency entry is “inactive”.

As to `CCCN(CC(=O)Nc1ccccc1C)C(=O)c1ccc2[nH]c3c(c2c1)CC(C)CC3` (stereo not drawn), the Potency is 13.1 µM (active).

Turning to `COc1ccc(OC)c(Nc2nc(-c3ccc(O)c(O)c3)cs2)c1`, the Potency entry was “inactive”.

Regarding `O=C(OCc1nnc(-c2ccccc2)o1)c1cc(=O)[nH]c2ccccc12`, the Potency result is “inactive”.

As to `CCOC(=O)C(O)(c1ccc(N)c(OC)c1)C(F)(F)F` (stereo not drawn), the Potency is 2.62 µM (active).

On to `O=C1CC(N2CCN(C(c3ccccc3)c3ccccc3)CC2)C(=O)N1` (stereo not drawn), for which the Potency entry was “inactive”.

Take `O=C(NCc1ccco1)C(c1ccncc1)N(C(=O)Cn1nnc2ccccc21)c1ccccc1` (stereo not drawn): the Potency entry is “inactive”.

With `Cn1cc([N+](=O)[O-])c(C(=O)Nc2ccc3c(c2)OCCO3)n1`, the Potency entry is “inactive”.

On to `CC(C)(C)OC(=O)NNc1c2ccccc2nc2ccccc12`, for which the Potency result is “inactive”.

Regarding `Cc1cccc(N2CCN(C(=O)c3cnn4c(C(F)F)cc(-c5ccccc5)nc34)CC2)c1C`, the Potency entry is “inactive”.

As for `OCCC1CN(Cc2ccc3nsnc3c2)CCN1C1CCCCC1` (stereo not drawn), the Potency is 10.4 µM (active).

Consider `CN(Cc1cccnc1)C(=O)c1cc(COc2ccc3ncccc3c2)on1`, for which the Potency entry was “inactive”.

On to `Cc1ccc(C)c(OCCC(=O)OCC(=O)NC(=O)NCc2ccccc2)c1`, for which the Potency entry was “inactive”.

Turning to `COC(=O)Cc1ccc(OCC(=O)NC2CCCC2)cc1`, the Potency entry was “inactive”.

Turning to `Cc1cc(=O)oc2c(C)c(OCC(=O)NCCc3ccc(S(N)(=O)=O)cc3)ccc12`, the Potency entry is “inactive”.

On to `Cc1cccc(C(=O)NCCCN(C)CCCNC(=O)c2cccc(C)c2)c1`, for which the Potency entry was “inactive”.

In the case of `COc1ccc(CCNC(=O)NS(=O)(=O)c2ccc(C)cc2)cc1OC`, the Potency result is “inactive”.

For `COc1cc(C(=O)N(Cc2ccc(N(C)C)cc2)C2CCS(=O)(=O)C2)cc(OC)c1OC` (stereo not drawn), the Potency entry is “inactive”.
